Screening data from PubChem BioAssay.
USP30 inh: human USP30 deubiquitinase inhibition | Q70CQ3 | purified USP30, Ub-rhodamine cleavage fluorescence | inhibition, % at 25 µM | hit rate 5.3% among 47,000 | AID 1645860
USP28 inh: human USP28 deubiquitinase inhibition; inhibition, % at 25 µM; hit rate 3% among 47,000; purified USP28, Ub-rhodamine cleavage fluorescence, 30 min; Q96RU2
USP17 block: human USP17-like deubiquitinase inhibition; purified USP17, Ub-rhodamine cleavage fluorescence, 3 h; inhibition, % at 50 µM; hit rate 6.5% among 47,000; AID 1645855; A8MUK1
An asterisk follows results filed as active; i = inactive; . = not tested or not shown. An excerpt weighted towards active compounds, which were near 11% of everything screened. No stated cut-off is given here; in the data, active means inhibition above about 30%; inactive means the rest.

SMILES	USP30 inh	USP28 inh	USP17 block
Cc1ccccc1NC(=O)C1(N(Cc2ccco2)C(=O)Cc2cc3ccccc3[nH]2)CCCCC1	-1	14	2
Cc1ccccc1Cn1nnc2c(=O)n(Cc3nc(-c4ccccc4)no3)cnc21	-32	-4	-4
O=C(Cn1ccc2ccn(Cc3cccnc3)c2c1=O)NC1CCCC1	0	2	-2
CC(NC(=O)[C@H](NC(=O)C1CCN(C(=O)[C@H](N)Cc2ccccc2)CC1)C(C)C)c1ccccc1 (some centres not stated)	31*	7	1
COc1cccc(CNC(=O)c2ccc(CSc3nc4ccncc4n3Cc3ccccc3F)cc2)c1	54*	34*	36*
O=C(CCn1c(=O)c2ccccc2n(CC(=O)OCc2ccccc2)c1=O)NCc1ccc2c(c1)OCO2	26	9	28
CC(=O)c1cccc(NC(=O)C(C)Nc2nc(Nc3cc(C)cc(C)c3)nc(Nc3cc(C)cc(C)c3)n2)c1 (configuration not stated)	-19	-2	1
CCc1cccc(NC(=O)CCc2nc3c(C)nn(-c4ccccc4)c3n(C)c2=O)c1	-7	-4	48*
CCOc1ccc(CNC(=O)CCC(=O)Nc2ccc3nc(N4CCCCC4)cc(C)c3c2)cc1	3	-3	16
COc1cccc(CN2CCC3(CC2)OCCc2cnc(C)nc23)c1	6	-1	13
Cc1nn(-c2ccccc2)c2c1c(C)c(CCC(=O)N1CCN(c3ccccc3F)CC1)c(=O)n2C	16	6	-2
N#Cc1cccc(NC(=O)/C=C/c2cccc3ccccc23)c1	-15	4	35*
CC(C)[C@H](NC(=O)C1CCN(C(=O)[C@@H](N)Cc2ccccc2)CC1)C(=O)NCc1ccc(F)cc1	5	-1	-11
COc1cnc(CSc2ccccc2)cc1OCC(=O)Nc1ccccc1	-7	-4	-1
Cc1ccc(Cl)cc1N1CCN(C(=O)CCC(=O)Nc2ccc3nc(N4CCOCC4)cc(C)c3c2)CC1	-6	-6	-23
Cc1noc(C2(NC(=O)Nc3ccccc3C(F)(F)F)CCCCC2)n1	20	18	10
O=c1[nH]c(NC2CCN(Cc3nnnn3Cc3ccc4c(c3)OCO4)CC2)nc2c1CCCC2	38*	8	0
Cc1cccc(N2CCN(C(=O)c3nnn(-c4ccc(F)cc4)n3)CC2)c1	25	56*	14
N#Cc1cccc(C(=O)Nc2ccc3c(N4CCCC4)ncnc3c2)c1	9	-1	1
NC(=O)C1(N2CCCCC2)CCN(CC(=O)Nc2cc(Cl)ccc2Cl)CC1	30*	6	12
O=C(CCn1c(=O)c2ccccc2n(Cc2cccc([N+](=O)[O-])c2)c1=O)N1CC=C(c2ccccc2)CC1	39*	18	8
CCOC(=O)c1cc2c(ccn2C)n1Cc1cccc2ccccc12	-50	21	54*
COc1ccc(CNC(=O)c2ccc(CNS(=O)(=O)c3ccc(NC(C)=O)cc3)cc2)cc1	37*	13	41*
CC1CC(=O)Nc2cc(S(=O)(=O)NCc3ccc(Br)cc3)ccc2S1 (configuration not stated)	-2	-1	-5
COc1nc2ccc(C)cc2cc1-c1noc(-c2cccnc2)n1	-111	-24	-25
SMILES	USP30 inh	USP28 inh	USP17 block
O=C(NCCc1c[nH]c2ccccc12)c1cn(-c2ccccc2)nc1-c1ccccc1	4	8	15
CC1(c2ncc(CNC(=O)c3n[nH]c4c3CCCC4)cn2)CCCCO1 (configuration not stated)	32*	12	10
CNC(=O)N1CCc2nc(N3CCc4ccccc4C3)[nH]c(=O)c2CC1	-25	-1	0
CCOc1ccc(CCNS(=O)(=O)c2ccc3c(c2)c(=O)n(C)c(=O)n3C)cc1OCC	16	2	-5
COc1ccc(-c2noc(C3(c4ccc(F)cc4)CCOCC3)n2)cc1	-10	1	0
Cc1cccc(-c2nc(CNC(=O)CC3CC3)no2)c1	0	-15	.
Cc1ccc(NC(=O)CSc2nnc(-c3ccncc3)o2)cc1F	6	-5	46*
CC(C)c1nnc2n1CCN(C(=O)c1n[nH]c3c1CCCC3)C2	-20	1	-3
COc1ccc(NC(=O)Cn2c(=O)n(CCCCC(=O)NCc3ccco3)c(=O)c3ccccc32)cc1Cl	-6	-4	-18
COc1ccc(CNC(=O)c2ccc(-c3nnc(-c4ccccc4)o3)cc2)cc1OC	42*	10	25
O=C(NCc1cccnc1)c1cncc(NS(=O)(=O)c2ccc3c(c2)OCCO3)c1	9	-10	1
